Rows were chosen to be rich in hits. Some 1.8% of all compounds tested hit in one or more screens of this group.
UHRF1 binding = UHRF1 methylated DNA binding inhibitors, primary screen, counter-screen for MBD2 inhibitor project, biochemical, TR-FRET, human UHRF1, single concentration. UHRF1 binding to methylated oligo. inhibition, % at 4.4 µM. actives 0.75% (n = 370,000). AID 687016, 2013; in the data active means inhibition above about 21%;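 further: UHRF1 SRA domain binding a hemimethylated CpG hairpin DNA probe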
MBD2 inh = inhibitors of MBD2 binding to methylated DNA, primary screen, biochemical, TR-FRET, DNA-binding domain, human. Methyl-CpG-binding domain protein 2 (Homo sapiens), Q9UBB5. inhibition, % at 4.4 µM. actives 0.31% (n = 370,000). MBD2 binding to methylated oligonucleotide. AID 686964, 2013; in the data active means inhibition above about 13%
UBC13 polyUb = UBC13 polyubiquitin chain formation inhibitors, primary screen, biochemical, TR-FRET, uHTS. AID 485273, 2010. inhibition, % at 20 µM. Ubiquitin-conjugating enzyme E2 N (Homo sapiens), P61088. actives 0.47% (n = 330,000); in the data active means inhibition above about 45%, passing the limit was not always enough
Neddyl block = inhibitors of cullin neddylation, primary screen, biochemical, TR-FRET, uHTS, NAE and Ubc12; NEDD8-conjugating enzyme Ubc12 (Homo sapiens) + NEDD8-activating enzyme E1 regulatory …; calls only at 25 µM; actives 0.58% (n = 360,000); in the data active means inhibition above about 36%
Each line names hits and unclear results; the compound was inactive in the other large screens.

COC(=O)C1CN(C2CC2)CCS(=O)(=O)N1Cc1cn(Cc2ccc(OC)cc2)nn1 (centres undefined)	none (no result: UBC13 polyUb, Neddyl block)
Cc1cc(N2CCCC2)nc2ccc(NC(=S)NCCCN3CCC(C)CC3)cc12	UHRF1 binding 22
Cc1cccc(N=[N+]([O-])c2cccc(C)n2)n1	UHRF1 binding 41.8 (no result: UBC13 polyUb)
CCCCNc1c(-c2ccc(SC3CCCCC3)c(OC)c2)nc2ccc(Cl)cn12	UHRF1 binding 24
O=C(CCC(=O)Nc1ccc(F)cc1)N/N=C/c1ccc(O)cc1	none
COc1ccc(C2/C(=C(/O)c3ccc(C)cc3)C(=O)C(=O)N2CC2CCCO2)cc1OC (centres undefined)	UHRF1 binding 21.8
CCNC(=O)C1CCCN(C(=O)c2ccc(C)c(F)c2)CC1 (centres undefined)	none (no result: UBC13 polyUb)
CC(=O)c1cccc(S(=O)(=O)NCCCN2CCOCC2)c1	none
Cc1ccc2c(c1)N(S(=O)(=O)c1cc(-c3onc(C)c3C)ccc1C)CCO2	none
CCOc1ccccc1OCC(=O)Nc1ccc(S(=O)(=O)Nc2ncccn2)cc1	none
Cc1ccc(CN(CC(=O)NC2CCCC2)C(=O)CSc2nnc(COc3ccccc3)o2)cc1	none
O=C(CN1C(=O)/C(=C/c2ccco2)SC1=S)Nc1ccc(O)c(C(=O)O)c1	UHRF1 binding 58.4
Cc1cc(N/N=C/c2ccccc2O)nc(N2CCOCC2)n1	none
COCCn1c(SCc2ccccc2)nc2c1c(=O)[nH]c(=O)n2C	none
O=C(CCn1c(=S)[nH]c2ccccc2c1=O)NCCc1ccccc1	none
CN(C)c1ccc(-c2cc(O)c3ncccc3c2)cc1	none
COc1cccc(NC(=O)Cn2cc3c(n2)CCCCC3)c1	none
COc1ccc(C(=O)OCC(=O)NC2CC2)cc1S(=O)(=O)N1CCOCC1	none
O=[N+]([O-])c1cccc(NC(=S)N2CCCC2)c1	UHRF1 binding 27
Cc1cc(N2CCC(C)CC2)nc(-n2nc(C)cc2C)n1	none
CCCCn1c(N)c(Sc2ccccc2[N+](=O)[O-])c(=O)[nH]c1=O	none
C=CCN1[C@@H](C)[C@@H](c2ccccc2)Oc2c(Cl)cccc2S1(=O)=O	none (no result: UBC13 polyUb, Neddyl block)
CCOc1ccc(-c2nc3scc(-c4cccs4)c3c(=O)[nH]2)cc1	Neddyl block active
COC(=O)C1C(c2ccc(OC)c(OC)c2)NC(c2ccc(OC)c(OC)c2)C(C(=O)OC)S1(=O)=O (centres undefined)	UHRF1 binding 23
CCCCCCSc1cc(-c2nc3ccc(Cl)cn3c2NC2CCCCC2)ccc1OC	UHRF1 binding 58
Cc1cccc(NC(=O)c2cc(S(=O)(=O)N3CCCCC3)c[nH]2)c1C	none
O=C(CSc1nnnn1C1CCCCC1)Nc1ccc2c(c1)OCO2	UHRF1 binding 21
O=C(NCc1ccccc1)c1cccc(OCC(=O)N2CCN(C(=O)c3ccco3)CC2)c1	UHRF1 binding 21
COc1ccccc1NS(=O)(=O)c1cccc(NC(=O)Nc2ccc(Cl)cc2)c1	UHRF1 binding 26
COc1ccc2c(c1)nc(SCC(=O)C(C)(C)C)n2C	none
Cc1cc(C)c(C)c(S(=O)(=O)Nc2ccccc2C(=O)NCCCn2ccnc2)c1C	Neddyl block active (not shown: UBC13 polyUb)
Nc1nc(N)nc(-c2ccc([N+](=O)[O-])o2)n1	none (no result: UBC13 polyUb)
O=C(NCC1OCCc2ccccc21)c1ccc(NC(=O)c2ccccc2Cl)cc1 (centres undefined)	UHRF1 binding 21
CC(C)(C)c1ccc(NC(=O)N2CCN(c3ccc([N+](=O)[O-])cn3)CC2)cc1	none
Clc1ccc(N2CCN(Cc3c[nH]c4ncccc34)CC2)cc1	UHRF1 binding 23
COc1ccccc1Cc1c(-c2ccc(Cl)cc2)nc2ccc(C)cn12	UHRF1 binding 20.7 (no result: UBC13 polyUb, Neddyl block)
COc1ccc(-c2sc3ccccc3c2C#CCO)cc1	none
O=C1c2cccc3cc(Br)cc(c23)C(=O)N1Nc1ccc(Br)cc1	none
CCCc1nc2ccc(C)cn2c1Cc1ccccc1OC	UHRF1 binding 21.9 (no result: UBC13 polyUb)
NC(=O)CSc1nc2cc([N+](=O)[O-])ccc2n1-c1cccc(C(F)(F)F)c1	none
Clc1ccc(-c2nc(N3CCOCC3)nc3ccccc23)cc1	Neddyl block active
Cc1cc(C)c(C)c(S(=O)(=O)Nc2ccccc2C(=O)O)c1C	Neddyl block active
O=C(O)c1cc(-c2ccc3c(c2)OCO3)nc2ccccc12	none
O=C(Cn1c(NCCO)nc2ccccc21)c1cccs1	none

Bioassay records (PubChem)
